Each structure is given as a SMILES string. Calls of active or inactive are those of the source. Rule for the calls: active = hit-call score of the fitted dose curve at least 0.9, where 1 is the maximum; inactive = score below 0.9.

Read-out in the first assay: not listed separately
Briefly: BSK_BE3C_SRB: Viability Assessment in the BioMAP Diversity Plus: BE3C Assay (AID 2283028). As to conditions: primary human bronchial epithelial cells. An outline of the steps: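 Human primary bronchial epithelial cells were exposed to test chemicals for 24 h. Total protein in parallel cultures was then measured by staining with 0.1% sulforhodamine B after 10% TCA fixation, with absorbance read at 560 nm. Activity was fitted bidirectionally against DMSO.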
For the molecule `CNC[C@H](O)c1cccc(O)c1`, the result was inactive.
Turning to `O=C(O)C[C@H](O)C[C@H](O)/C=C/c1c(C2CC2)nc2ccccc2c1-c1ccc(F)cc1`, the outcome was inactive.
For `O=C(O)c1ccc([N+](=O)[O-])cc1`, the outcome was inactive.
As for `Cc1ccc2n[nH]nc2c1`, the result was inactive.

Read-out in another assay: Thrombomodulin, THBD (gene 7056)
Briefly: BSK_3C_Thrombomodulin: BioMAP Diversity Plus: 3C Assay for Thrombomodulin Biomarker Activity (AID 2283029). The following applies: primary human endothelial cells (HUVEC); actives raise or lower the signal. An outline of the steps: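 ELISA measurement of thrombomodulin on HUVEC surface 24 h after chemical dosing; activity fitted in both directions relative to DMSO vehicle.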
On to `CNC[C@H](O)c1cccc(O)c1`, for which the result was inactive.
Same read-out and setting: the result for `O=C(O)C[C@H](O)C[C@H](O)/C=C/c1c(C2CC2)nc2ccccc2c1-c1ccc(F)cc1` reads “inactive”; that for `O=C(O)c1ccc([N+](=O)[O-])cc1`, “inactive”.
Take `Cc1ccc2n[nH]nc2c1`: the outcome was inactive.

Read-out in another assay: Urokinase-type plasminogen activator receptor (uPAR), PLAUR (gene 5329)
Put plainly: BSK_4H_uPAR: BioMAP Diversity Plus: 4H Assay for Urokinase-type plasminogen activator receptor (uPAR) Biomarker Activity (AID 2283030). The following applies: primary human endothelial cells (HUVEC); actives raise or lower the signal. An outline of the steps: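 Primary human umbilical vein endothelial cells were exposed to chemical for 24 h before cell-surface uPAR was quantified by ELISA. Activity was fitted bidirectionally against the DMSO negative control baseline.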
For `CNC[C@H](O)c1cccc(O)c1`, the result was inactive.
Still for that read-out and setting: the result for `O=C(O)C[C@H](O)C[C@H](O)/C=C/c1c(C2CC2)nc2ccccc2c1-c1ccc(F)cc1` reads “inactive”; that for `O=C(O)c1ccc([N+](=O)[O-])cc1`, “inactive”; that for `Cc1ccc2n[nH]nc2c1`, “inactive”.

Read-out in the next assay: Vascular endothelial growth factor receptor 2 (Homo sapiens) (UniProt P35968)
Briefly: BSK_4H_VEGFRII: BioMAP Diversity Plus: 4H Assay for Vascular endothelial growth factor receptor 2 (VEGFR2) Biomarker Activity (AID 2283031). The following applies: primary human endothelial cells (HUVEC); actives raise or lower the signal. An outline of the steps:
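Primary human umbilical vein endothelial cells in the BioMAP 4H system were dosed with test chemical, and 24 h later VEGFRII was measured by ELISA. Activity was fitted bidirectionally against DMSO as negative control and baseline.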
In the case of `CNC[C@H](O)c1cccc(O)c1`, the result was inactive.
Still for that read-out and setting: the result for `O=C(O)C[C@H](O)C[C@H](O)/C=C/c1c(C2CC2)nc2ccccc2c1-c1ccc(F)cc1` reads “inactive”; that for `O=C(O)c1ccc([N+](=O)[O-])cc1`, “inactive”.
For the molecule `Cc1ccc2n[nH]nc2c1`, the result was inactive.

(Values after PubChem BioAssay (EPA / NIEHS).)
